According to PubChem BioAssay (Tox21):
Several values for one entry are separate records, joined by “and”; a condition that tells them apart may be missing. Equal entries are not always repeated. Records with an inconclusive call do not appear. A call without a number means that no potency is given here. Where a structure was tested more than once in an assay, its records may differ in their call. Activity calls are given as the source filed them. Calls come from the whole dose curve; as a rule, active = well fitted curve in the direction sought with a large enough effect in the repeat runs; inconclusive = weak or mixed curves; inactive = no such curve, though single readings can be large; an effect the other way counts as inactive or inconclusive.

How the values were obtained:
[1] = A CellTox Green Cytotoxicity Assay to monitor cytotoxicity in HEK293 cells - 24 hour (AID 1224875); note: series mostly up to about 77 µM; nearly all actives have a fitted effect of over 45% in size
Procedure, shortened: (§1)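 Nonlytic real-time cytotoxicity: HEK293 + CellTox Green reagent plated, 5 h preincubation, pintool compound addition (23 nL in DMSO), 37 C for 40 h, fluorescence measured at successive time points.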

[2] = A CellTox Green Cytotoxicity Assay to monitor cytotoxicity in HepG2 cells - 16 hour (AID 1224876); note: nearly all actives have a fitted effect of over 45% in size; note: potency is the fitted concentration of half-maximal effect
Procedure, shortened: (§2)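 Read-out is fluorescence of a cyanine dye excluded from live cells that stains DNA of dead HepG2 cells, with signal proportional to cytotoxicity. Plates were read at 0, 8, 16, 24, 32 and 40 h after compound addition.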

[3] = qHTS RealTime-Glo MT Cell Viability Assay in HepG2 cells - 32 hour (AID 1224877); note: nearly all actives have a fitted effect of over 55% in size
Procedure, shortened: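 Cells + NanoLuc/prosubstrate dispensed (600 cells/well) → 5 h at 37 C/5% CO2 → compounds in DMSO transferred → 40 h incubation at 37 C, luminescence read at 0, 8, 16, 24, 32, 40 h.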

[4] = A CellTox Green Cytotoxicity Assay to monitor cytotoxicity in HepG2 cells - 40 hour (AID 1224879); note: nearly all actives have a fitted effect of over 40% in size; note: potency is the fitted concentration of half-maximal effect
Procedure, shortened: as §2

[5] = qHTS RealTime-Glo MT Cell Viability Assay in HEK293 cells - 0 hour (AID 1224880); note: top concentration of the series differs between compounds; nearly all actives have a fitted effect of over 45% in size
Procedure, shortened: (§3)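 Cells were seeded together with NanoLuc luciferase and a prosubstrate that viable cells reduce to a luciferase substrate. After a 5 h incubation at 37 C/5% CO2, compounds were added and luminescence was measured repeatedly during 40 h of treatment.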

[6] = A CellTox Green Cytotoxicity Assay to monitor cytotoxicity in HEK293 cells - 32 hour (AID 1224881); note: nearly all actives have a fitted effect of over 40% in size; note: potency is the fitted concentration of half-maximal effect
Procedure, shortened: as §1

[7] = A CellTox Green Cytotoxicity Assay to monitor cytotoxicity in HepG2 cells - 0 hour (AID 1224882); note: nearly all actives have a fitted effect of over 35% in size; note: potency is the fitted concentration of half-maximal effect
Procedure, shortened: as §2

[8] = A CellTox Green Cytotoxicity Assay to monitor cytotoxicity in HepG2 cells - 32 hour (AID 1224883); note: nearly all actives have a fitted effect of over 50% in size; note: potency is the fitted concentration of half-maximal effect
Procedure, shortened: as §2

[9] = qHTS RealTime-Glo MT Cell Viability Assay in HEK293 cells - 40 hour (AID 1224874); settings: RealTime-Glo luminescence; max response: stronger effect = lower value; note: nearly all actives have a fitted effect of over 50% in size
Procedure, shortened: as §3

[10] = A CellTox Green Cytotoxicity Assay to monitor cytotoxicity in HepG2 cells - 24 hour (AID 1224878); note: nearly all actives have a fitted effect of over 45% in size
Procedure, shortened: as §2

For `Cn1cc(-c2ccccc2)c(=O)c(-c2cccc(C(F)(F)F)c2)c1`, the Potency [1] was “inactive”, the Potency [2] was “inactive” and the outcome [3] was “inactive”. The Potency [4] was “inactive”, the outcome [5] was “inactive” and the Potency [6] was “inactive”. For the same compound, the Potency [7] was “inactive” and the Potency [8] was “inactive”.
In the case of `O=NN1CCCC1`, the max response [9] is reported as -15.8% (inactive) and -5.95% (inactive), the outcome [3] is reported as “inactive” and the Potency [4] is reported as 57.5 µM (active) and inactive. For the same compound, the outcome [5] was “inactive”, the Potency [6] was “inactive” and the Potency [7] was “inactive”.
In the case of `ClCc1cccnc1`, the max response [9] is reported as 2.33% (inactive) and -1.14% (inactive), the Potency [2] is reported as “inactive” and the outcome [3] is reported as “inactive”. The Potency [4] was “inactive”, the Potency [6] was “inactive” and the Potency [7] was “inactive”. For the same compound, the Potency [8] was “inactive”.
In the case of `CCC[CH2][Sn]([Cl])([Cl])[Cl]`, the Potency [1] is reported as “inactive”, the Potency [2] is reported as “inactive” and the outcome [3] is reported as “inactive”. For the same compound, the Potency [10] was “inactive”, the Potency [4] was “inactive” and the outcome [5] was “inactive”. For the same compound, the Potency [6] was “inactive”, the Potency [7] was “inactive” and the Potency [8] was “inactive”.
With `O=[N+]([O-])c1ccc(Oc2ccc(Cl)cc2Cl)cc1` the Potency [2] was “inactive”, the outcome [3] was “inactive” and the Potency [10] was “inactive”. The Potency [4] was “inactive”, the outcome [5] was “inactive” and the Potency [6] was “inactive”. For the same compound, the Potency [7] was “inactive” and the Potency [8] was “inactive”.
In the case of `Cc1ccccc1O`, the max response [9] is reported as 2.91% (inactive) and -0.867% (inactive), the Potency [2] is reported as “inactive” and the outcome [3] is reported as “inactive”. The Potency [4] was “inactive”, the Potency [6] was “inactive” and the Potency [7] was “inactive”. The Potency [8] was “inactive”.
For `CN(N=O)c1ccccc1`, the max response [9] was 9.26% (inactive) and 4.33% (inactive), the Potency [2] was “inactive” and the outcome [3] was “inactive”. The Potency [10] was “inactive”, the Potency [4] was “inactive” and the Potency [6] was “inactive”. For the same compound, the Potency [7] was “inactive” and the Potency [8] was “inactive”.
With `O=c1ccc(=O)[nH][nH]1` the max response [9] was -2.89% (inactive) and -0.4% (inactive), the Potency [2] was “inactive” and the outcome [3] was “inactive”. The Potency [10] was “inactive”, the Potency [4] was “inactive and 130 nM (active)” and the Potency [6] was “inactive”. The Potency [7] was “inactive” and the Potency [8] was “inactive and 130 nM (active)”.
With `Cc1ccc([N+](=O)[O-])cc1C` the max response [9] was -0.25% (inactive) and 2.38% (inactive), the Potency [2] was “inactive” and the outcome [3] was “inactive”. For the same compound, the Potency [10] was “inactive”, the Potency [4] was “inactive” and the Potency [6] was “inactive”. The Potency [7] was “inactive” and the Potency [8] was “inactive”.
In the case of `C#CC(C)(C)NC(=O)c1cc(Cl)cc(Cl)c1`, the max response [9] is reported as -9.66% (inactive), the Potency [2] is reported as “inactive” and the outcome [3] is reported as “inactive”. The Potency [4] was “inactive”, the outcome [5] was “inactive” and the Potency [6] was “inactive”. For the same compound, the Potency [7] was “inactive” and the Potency [8] was “inactive”.
For `C1CN2CCN1CC2`, the max response [9] was 1.08% (inactive) and 21.8% (inactive), the Potency [2] was “inactive and 21.9 µM (active)” and the outcome [3] was “inactive”. The Potency [4] was “inactive and 21.9 µM (active)”, the outcome [5] was “inactive” and the Potency [6] was “inactive and 21.9 µM (active)”. The Potency [7] was “inactive and 21.9 µM (active)” and the Potency [8] was “inactive and 21.9 µM (active)”.
In the case of `C#CCN(C)[C@H](C)Cc1ccccc1`, the max response [9] is reported as 3.52% (inactive) and 3.78% (inactive), the Potency [2] is reported as “inactive” and the outcome [3] is reported as “inactive”. The Potency [10] was “inactive”, the Potency [4] was “inactive” and the Potency [6] was “inactive”. The Potency [7] was “inactive” and the Potency [8] was “inactive”.
With `CCN(CC)c1ccccc1` the max response [9] was 8.36% (inactive) and 18.4% (inactive), the Potency [2] was “inactive” and the outcome [3] was “inactive”. For the same compound, the Potency [4] was “inactive”, the Potency [6] was “inactive” and the Potency [7] was “inactive”. For the same compound, the Potency [8] was “inactive”.
In the case of `OCCN(CCO)CCO`, the max response [9] is reported as -6.59% (inactive) and 8.79% (inactive), the Potency [2] is reported as “inactive” and the outcome [3] is reported as “inactive”. The Potency [10] was “inactive”, the Potency [4] was “inactive” and the Potency [6] was “inactive”. For the same compound, the Potency [7] was “inactive” and the Potency [8] was “inactive”.
For `CC(NC(C)(C)C)C(=O)c1cccc(Cl)c1` (stereo not given), the max response [9] was 6.38% (inactive) and -11.6% (inactive), the Potency [2] was “inactive” and the outcome [3] was “inactive”. The Potency [4] was “inactive”, the outcome [5] was “inactive” and the Potency [6] was “inactive”. For the same compound, the Potency [7] was “inactive” and the Potency [8] was “inactive”.
For `c1ccc2c(c1)oc1ccccc12`, the max response [9] was -5.88% (inactive) and -12.6% (inactive), the Potency [2] was “inactive” and the outcome [3] was “inactive”. The Potency [10] was “inactive”, the Potency [6] was “inactive” and the Potency [7] was “inactive”.
With `CCOC(=O)c1ccccc1C(=O)OCC` the max response [9] was 0.767% (inactive) and 3.18% (inactive), the Potency [2] was “inactive” and the outcome [3] was “inactive”. For the same compound, the Potency [4] was “inactive”, the outcome [5] was “inactive” and the Potency [6] was “inactive”. For the same compound, the Potency [7] was “inactive” and the Potency [8] was “inactive”.
With `O=S(=O)(c1ccc(O)cc1)c1ccc(O)cc1` the max response [9] was -19.2% (inactive), the Potency [2] was “inactive” and the outcome [3] was “inactive”. For the same compound, the Potency [4] was “inactive”, the outcome [5] was “inactive” and the Potency [6] was “inactive”. The Potency [7] was “inactive” and the Potency [8] was “inactive”.
In the case of `CCCCCCCCCCCC#N`, the max response [9] is reported as -12% (inactive) and 12.1% (inactive), the Potency [2] is reported as “inactive and 45.2 µM (active)” and the outcome [3] is reported as “inactive”. The Potency [4] was “inactive and 50.7 µM (active)”, the Potency [6] was “inactive and 40.3 µM (active)” and the Potency [7] was “inactive and 45.2 µM (active)”. The Potency [8] was “inactive and 45.2 µM (active)”.
In the case of `COC(=O)NC(=S)Nc1ccccc1NC(=S)NC(=O)OC`, the Potency [1] is reported as “inactive”, the Potency [2] is reported as “inactive” and the outcome [3] is reported as “inactive”. The Potency [4] was “inactive”, the outcome [5] was “inactive” and the Potency [6] was “inactive”. The Potency [7] was “inactive” and the Potency [8] was “inactive”.
In the case of `Nc1ccc(Oc2ccc(N)cc2)cc1`, the max response [9] is reported as -6.06% (inactive) and -21.5% (inactive), the Potency [2] is reported as “inactive” and the outcome [3] is reported as “inactive”. The Potency [4] was “inactive”, the Potency [6] was “inactive” and the Potency [7] was “inactive”. For the same compound, the Potency [8] was “inactive”.
